An excerpt weighted towards active compounds, which were near 3.2% of everything screened.
TROY NFkB inh: inhibitors of TROY-dependent NF-kB signaling; Q293 LMP1-TROYcd NF-kB luciferase reporter, 4 h; inhibition, % at 10 µM; AID 1347056; hit rate 0.98% among 360,000;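 active = compounds whose plate-normalised and pattern-corrected inhibition of the luciferase reporter signal at the single screening dose is 50% or more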
TWEAK-Fn14 inh: TWEAK-Fn14 signaling inhibition; hit rate 2% among 360,000; TWEAK-stimulated Fn14 reporter cells, luciferase luminescence, 8 h; inhibition, % at 10 µM; AID 1159606; in the data active = inhibition above about 50%
EWS-Fli block: EWS/Fli transcriptional activity inhibition | A673 NR0B1-luciferase reporter, viability-normalised | inhibition, % at 12.6 µM | hit rate 0.67% among 350,000 | AID 651661;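 active = mean inhibition of at least 50% after viability correction, with every replicate also passing that limit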;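 note: firefly luciferase signal divided by Alamar Blue viability fluorescence both relative to DMSO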
PAX8 inh HTS: inhibitors of PAX8 transcriptional activity in RMG-I cells; RMG-I TPO-luciferase reporter, SteadyGlo, 24 h; inhibition, % at 12.6 µM; hit rate 1.2% among 360,000; AID 652154;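 active = mean replicate inhibition at least 60% with every replicate also reaching 60%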;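 note: luciferase light reporting Pax8 driven TPO promoter activity; plate controls were median of neutral control wells for no effect and mitoxantrone controls for full effect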
LGR2 antag: Drosophila LGR2 receptor signaling inhibition; HEK293 LGR2, CRE-luciferase, bursicon-stimulated, 4 h; inhibition, % at 9.99 µM; hit rate 0.35% among 380,000; AID 720647;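 active = drop in luminescence signal, shown as inhibition above about 50% in the replicate tests, limit read from the data, passing the limit was not always enough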;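 note: agonist challenge used bursicon conditioned medium at about half maximal strength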
EBV LMP1 NFkB: Epstein-Barr LMP1 NF-kappaB reporter inhibition; LMP1-induced NF-kappaB luciferase reporter cells, luminescence; hit rate 0.69% among 350,000; inhibition, % at 12.5 µM; AID 504558; in the data active = inhibition above about 41%;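 note: 0% = neutral control wells and 100% = reference inhibitor control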
The depositor's hits bear a star; ! = not confirmed by another sample.

Screening O=C(COc1ccc2ccc(=O)oc2c1)Nc1cccc(S(=O)(=O)N2CCCCC2)c1 returned TROY NFkB inh 40.6, TWEAK-Fn14 inh 52.8*, EWS-Fli block -1.5, PAX8 inh HTS -13.6, LGR2 antag 33.3 and EBV LMP1 NFkB 8.6.
O=C(CSCC(=O)Nc1nc(-c2ccc3c(c2)OCO3)cs1)Nc1nccs1 was read as TROY NFkB inh 24.9, TWEAK-Fn14 inh 46.5, EWS-Fli block -55.7, PAX8 inh HTS -168.4, LGR2 antag -7.3 and EBV LMP1 NFkB 85.3*.
Screening C[C@@H]1CCCCO[C@@H](CN(C)Cc2ccc3c(c2)OCO3)[C@H](C)CN([C@H](C)CO)C(=O)c2cc(NC(=O)CCC(F)(F)F)ccc2O1 returned EWS-Fli block -4.9, PAX8 inh HTS 10.8 and LGR2 antag -13.7.
Screening CC(=O)c1c(C)[nH]c(C(=O)Nc2nc(-c3ccc(Cl)cc3)cs2)c1C returned TROY NFkB inh 58.1*, TWEAK-Fn14 inh 67.7*, PAX8 inh HTS -23.0, LGR2 antag 2.0 and EBV LMP1 NFkB 23.2.
`O=C(NCCc1cccs1)c1ccc(Cl)c(Cl)c1` gave TROY NFkB inh -64.9, TWEAK-Fn14 inh -1.3, EWS-Fli block -72.8, PAX8 inh HTS -224.1, LGR2 antag -100.5 and EBV LMP1 NFkB -28.1.
COc1ccc(NS(=O)(=O)c2cc(NC(=O)c3ccc(=O)[nH]c3)ccc2C)cc1 was read as TROY NFkB inh 14.0, TWEAK-Fn14 inh 1.3, EWS-Fli block -22.1, PAX8 inh HTS 4.9, LGR2 antag -11.9 and EBV LMP1 NFkB 1.3.
Cc1sc2nc(SCC(=O)OC(C)C)n(C)c(=O)c2c1C was read as TROY NFkB inh 31.5, TWEAK-Fn14 inh 22.0, PAX8 inh HTS 7.9 and EBV LMP1 NFkB 46.9*.
For COc1ccc2c3c([nH]c2c1)[C@H](CO)N(C(C)=O)CC31CCN(C(=O)Nc2ccc(F)cc2F)CC1 the results were EWS-Fli block -2.8, PAX8 inh HTS 10.4 and LGR2 antag 16.9.
Screening C[C@@H]1CN([C@H](C)CO)C(=O)c2cc(NC(=O)Nc3ccc4c(c3)OCO4)ccc2O[C@H]1CN(C)C(=O)Nc1ccc(C(F)(F)F)cc1 returned EWS-Fli block -42.2, PAX8 inh HTS 65.4* and LGR2 antag 20.1.
`COc1ccccc1NS(=O)(=O)c1cc(NC(=O)c2ccc(Cl)nc2)ccc1Cl` gave TROY NFkB inh 71.5*, TWEAK-Fn14 inh 101.9*, PAX8 inh HTS 44.2, LGR2 antag 37.7 and EBV LMP1 NFkB 32.7.
CCOCCOC(=O)C1=C(C)Nc2ccc(C)cc2S1 was read as TROY NFkB inh 25.2, TWEAK-Fn14 inh 39.4 and EBV LMP1 NFkB -13.2.
Screening Cc1ccc(C(C(=O)NC(C)(C)C)N(Cc2cccs2)C(=O)c2ccc3c(c2)OCCO3)cc1 (configuration not stated) returned TROY NFkB inh 24.0, TWEAK-Fn14 inh 23.8, EWS-Fli block 3.6, PAX8 inh HTS 15.4, LGR2 antag 23.5 and EBV LMP1 NFkB -6.7.
`CCOc1ccc2c(c1)C(C)=CC(C)(C)N2S(=O)(=O)c1ccc(NC(C)=O)cc1` gave TROY NFkB inh 29.7, TWEAK-Fn14 inh -6.4, EWS-Fli block 47.1, PAX8 inh HTS 87.7*, LGR2 antag -5.2 and EBV LMP1 NFkB -2.1.
CCN1CCN(C(=O)CN2C(=O)c3ccccc3S2(=O)=O)CC1 was read as TROY NFkB inh 61.7*, TWEAK-Fn14 inh 28.1, EWS-Fli block -43.3, PAX8 inh HTS -86.8, LGR2 antag -94.8 and EBV LMP1 NFkB -35.9.
Screening C[C@H](CO)N1C[C@H](C)[C@H](CN(C)S(=O)(=O)c2ccc(Cl)cc2)Oc2ccc(NS(=O)(=O)c3cn(C)cn3)cc2CC1=O returned EWS-Fli block -2.7, PAX8 inh HTS -0.5 and LGR2 antag 3.8.
COc1cc(/C=C/[N+](=O)[O-])ccc1OC(=O)c1cc2ccccc2oc1=O was read as TROY NFkB inh 52.7*, TWEAK-Fn14 inh 19.6, EWS-Fli block 12.5, PAX8 inh HTS -20.4 and EBV LMP1 NFkB 15.2.
C[C@@H]1CN([C@@H](C)CO)C(=O)c2cc(C#C[C@@H](C)O)cnc2O[C@H]1CN(C)C(=O)c1ccc(F)cc1 was read as EWS-Fli block -6.6 and LGR2 antag 1.4.
O=C(Nc1cc(-c2ccccc2)nn1C1CCCCC1)c1ccc(Cl)cc1 was read as TROY NFkB inh 53.7*, TWEAK-Fn14 inh 14.3, EWS-Fli block 17.0, PAX8 inh HTS -1.9, LGR2 antag 25.5 and EBV LMP1 NFkB -4.4.

Bioassay records from PubChem BioAssay.
